TRHR PAM = qHTS for Small Molecule Agonists and Allosteric Enhancers of Human TRH Receptor: Primary Screen for Enhancers | Thyrotropin-releasing hormone receptor (Homo sapiens), P34981 | TRHR cells, fluo-8 calcium fluorescence, EC20 TRH enhancement | enhancement, % at 2 µM | hit rate 0.66% among 360,000 | AID 493056, 2011; in the data active = enhancement above about 30%; note: 0% is about no effect
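TRHR-expressing cells loaded with fluo-8 calcium dye were read kinetically (ex 480/em 530) during compound addition, then stimulated with an EC20 of TRH (10 nM final). Enhancement of the Gq-mediated intracellular calcium response was scored.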
TRHR agonist = qHTS for Small Molecule Agonists and Allosteric Enhancers of Human TRH Receptor: Primary Screen for Agonists. TRHR cells, calcium flux fluo-8, FDSS agonist mode. hit rate 0.18% among 360,000. activation, % at 2 µM. Thyrotropin-releasing hormone receptor (Homo sapiens), P34981; note: 0% is about no effect
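Read-out: compound-evoked intracellular calcium rise in TRHR cells, fluo-8 dye, kinetic FDSS fluorescence at 1 s/cycle following a 10-cycle baseline. Cells cultured overnight before dye loading (30 min–1.5 h, RT).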
D1 potentiator = Potentiators of Human D1 Dopamine Receptor: qHTS; D(1A) dopamine receptor (Homo sapiens), P21728; HEK293 TREx D1 cells, calcium flux, dopamine EC20 potentiation; potentiation, % at 10 µM; hit rate 0.036% among 360,000; in the data active = potentiation above about 30%; note: 0% is about no effect
Target sequence (P21728 whole entry, looked up): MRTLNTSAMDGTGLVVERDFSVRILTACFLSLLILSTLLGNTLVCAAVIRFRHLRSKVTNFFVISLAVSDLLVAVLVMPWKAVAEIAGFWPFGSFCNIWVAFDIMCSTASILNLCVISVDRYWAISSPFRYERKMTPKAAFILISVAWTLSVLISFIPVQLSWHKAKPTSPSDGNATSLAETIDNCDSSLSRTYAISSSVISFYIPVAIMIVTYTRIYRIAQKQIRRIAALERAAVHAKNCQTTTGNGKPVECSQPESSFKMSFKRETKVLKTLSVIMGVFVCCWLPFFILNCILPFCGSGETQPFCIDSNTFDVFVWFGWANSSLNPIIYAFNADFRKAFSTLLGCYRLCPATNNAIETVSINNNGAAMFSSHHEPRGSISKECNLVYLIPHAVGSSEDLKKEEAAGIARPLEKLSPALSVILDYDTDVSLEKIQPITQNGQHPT
D1 agonist = Allosteric Agonists of the Human D1 Dopamine Receptor: qHTS. activation, % at 2 µM. AID 504660, 2011. HEK293 T-REx D1 cells, calcium flux, agonist mode. hit rate 1% among 360,000. D(1A) dopamine receptor (Homo sapiens), P21728; note: 0% is about no effect
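Agonism was scored from calcium flux recorded over 180 s (1 read/s) after pintool compound addition, following a 10-cycle baseline. Cells were inducible force-coupled HEK293 TREx D1, plated overnight at 30 C and loaded with no-wash calcium dye.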
D1 antagonist = Antagonist of Human D 1 Dopamine Receptor: qHTS | D(1A) dopamine receptor (Homo sapiens), P21728 | hit rate 3.2% among 360,000 | activity change, negative = inhibition, % at 10 µM | AID 504652, 2011 | HEK293 TREx D1 cells, calcium flux, dopamine EC80; active compounds read low; in the data active = activity change below about -30%; note: % is set by controls: 0 for no effect and ±100 for the full control effect
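Kinetic fluorescence of a calcium dye serves as the read-out. D1-expressing Hek293 Trex cells, induced overnight at 30 C, are exposed to compound for 180 s before an EC80 dopamine addition, then read 180 s further.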
Active calls of the source: *; . = not tested or not shown. This is a sample that favours compounds with a hit; in the whole collection about 4.6% have one here. Cut-off read from the data, not from the text of the source, unless noted: active = activation above about 30%; inactive = the rest.

SMILES	TRHR PAM	TRHR agonist	D1 potentiator	D1 agonist	D1 antagonist
COc1ccc(CCN(C)Cc2ccc(OCc3ccccc3)c(OC)c2)cc1OC	6	0	-12	87*	-42*
COc1ccc(-c2ccc(CCC(=O)O)o2)cc1	5	0	-7	0	-4
CC(=O)OC1C2CCC1C([N+]1(C)CCCCC1)CC2 (stereo unspecified)	-1	1	-4	2	22
Cn1c(=O)n(C)c2cc(N3CCOCC3)c(NC(=O)c3ccccc3Br)cc21	3	-1	-2	-1	-43*
Cc1cc(OCC(=O)NC2CCCCC2)ccc1Cl	0	0	-7	-1	-1
CC(C)(C)c1cc(C(F)(F)F)nc(SCCCNC(=O)c2ccco2)n1	14	0	-3	19	-38*
COc1ccccc1CNN	33*	0	0	1	12
COC(=O)[C@@H](NC(=O)Nc1ccc(OC(F)(F)F)cc1)C(C)C	-2	0	-10	11	-42*
CS(=O)(=O)N(CC(=O)N1CCCCC1)c1ccc2c(c1)OCO2	1	1	-1	-3	24
COCCOCC(O)CN1CCN(c2ccc(C)cc2)CC1 (stereo unspecified)	-11	-1	-3	6	1
CC(C)c1ccc(Nc2cc(C(=O)NCc3cccs3)c3ccccc3n2)cc1	2	2	0	2	-9
CCN(CC)c1ccc(-c2nc(-c3ccco3)no2)cc1[N+](=O)[O-]	-4	0	4	4	-10
O=C(C/C(=N/O)c1ccccc1O)C(F)F	9	2	-7	3	-32*
CCOCCCn1c(=NC(C)=O)c(C#N)cc2c(=O)n3ccccc3nc21	1	0	3	5	9
Cc1ccccc1CC(=O)NCCN1CCCCC1	-3	1	0	3	2
CCCCn1nnc(NC(=O)c2ccc([N+](=O)[O-])cc2Cl)n1	-3	0	-1	1	-9
C/C(=N\NC(=O)c1c(Cl)cnn1C)c1ccc(NC(=O)c2ccc(Br)o2)cc1	12	0	-8	2	-43*
CCc1ccc(N/C(SCc2ccccc2C)=C(/C#N)C(=O)NCc2ccco2)cc1	-3	3	-4	30*	-30*
CCOc1ccc(/C(CC)=N/NC(=O)C2(C)CC2(Br)Br)cc1 (stereo unspecified)	-1	0	-6	1	3
Cc1ccc(S(=O)(=O)N2CCCN(C(C)c3nc4ccccc4c(=O)[nH]3)CC2)cc1 (stereo unspecified)	5	0	-5	2	-38*
c1ccc(COc2ccc(OCCCCN3CCCC3)cc2)cc1	4	1	-6	35*	-34*
Cc1ccc(NS(=O)(=O)c2c(C(=O)N3CCC(C)CC3)c(C)n(C)c2C)cc1Cl	-8	1	0	6	4
CCOC(=O)c1cnn(C)c1NC(=O)c1ccc(Cl)cc1Cl	9	1	-6	3	2
CCOc1ccc(S(=O)(=O)Nc2cccc(C(=O)N3CCN(c4ccccc4O)CC3)c2)cc1	2	0	.	5	-11
COc1ccc(CC(CC(=O)O)C(=O)Nc2ccc(Cl)c(Cl)c2)cc1 (stereo unspecified)	0	0	14	-1	-31*
SMILES	TRHR PAM	TRHR agonist	D1 potentiator	D1 agonist	D1 antagonist
O=C(CCn1c(=O)oc2ccccc21)Nc1ccc2c(c1)OCCO2	1	-1	-6	3	-38*
CN(CC(=O)NCc1ccc(F)cc1)CC(=O)Nc1ccc(Cl)c(C(F)(F)F)c1	2	1	1	24	-33*
CCOc1ccc(NC(=O)Nc2nnc(CC)s2)cc1	3	-1	-11	3	-4
O=C(COC(=O)CC1CC2CCC1C2)Nc1cc([N+](=O)[O-])ccc1F (stereo unspecified)	2	1	-1	-4	0
Cc1cc(C)n2ncc(C(=O)O)c2n1	1	0	-3	-1	-46*
O=C(NC(NNc1ccc([N+](=O)[O-])cc1)(C(F)(F)F)C(F)(F)F)c1ccccc1Cl	11	-1	-3	13	-38*
S=c1[nH]nc(COc2ccccc2)n1/N=C/c1ccccc1Br	-6	0	-4	3	8
CCOC(=O)C(Cc1ccccc1)C(=O)Nc1cccc(C)c1 (stereo unspecified)	31*	-1	6	-1	-3
C/C=C/c1ccc(OC(C)=O)c(OC)c1	2	-1	-1	-4	9
COc1cc(OC)c2c(c1)C(=O)OC2OC (stereo unspecified)	36*	0	-1	1	12
C/C(=N\NC(=O)c1cc(-c2ccncc2)nc2ccccc12)c1ccc(N2CCOCC2)cc1	4	0	-1	2	6
O=C(NCCCN1CCN(c2ccccc2F)CC1)Nc1ccc(F)cc1	3	0	-11	4	-79*
O=C(CN1c2ccccc2Sc2ccccc21)NNC(=O)Nc1ccc(Cl)cc1	37*	0	-11	0	-36*
Cc1ccc2oc(=O)n(Cc3ccc(OC(C)C)cc3)c2c1	-4	-2	-1	4	2
CC1CCN(CCCOc2ccc(Br)cc2Cl)CC1	-9	1	-5	52*	-68*
CCCc1cc(=O)oc2c(CN(CC)CC)c(O)c(Cl)cc12	3	0	9	3	-44*
O=C(CSCc1ccc(Cl)cc1)Nc1cccc(C(=O)O)c1	38*	1	4	1	-4
CCn1c(Oc2ccccc2C)nc2c1c(=O)n(C)c(=O)n2C	-3	-2	3	4	-4
CCOc1ncccc1C(=O)OCC(=O)NC(=O)NC(C)C	-1	0	7	2	-8
CSc1nnc(C)c(/C=C/Nc2ccc(Cl)cc2)n1	4	31*	-1	80*	-6

Source: PubChem BioAssay (National Center for Advancing Translational Sciences (NCATS))
